From PubChem BioAssay AID1851 (National Center for Advancing Translational Sciences (NCATS), 2009)
Where “and” joins values, the source holds several entries; their conditions need not be identical. Equal values may be shown once. About 2,600 (16%) of roughly 16,000 compounds were called active. Inconclusive results (about 20%) are left out. The list is a sample of the results. A number with no mark means an inactive call. Calls come from the whole dose curve; as a rule, active = well fitted curve in the direction sought with a large enough effect; inconclusive = small, poorly fitted or top-dose-only effect, or effect the other way; inactive = no such curve, though single readings can be large or run the other way.

Molecular target: Cytochrome P450 2D6 (Homo sapiens) (UniProt P10635)
Test: Cytochrome panel assay with activity outcomes
Details: recombinant CYP, pro-luciferin dealkylation, luminescence, p450-cyp2d6; series mostly up to 57.1 µM
% is set by controls: 0 for no effect and ±100 for the full control effect.

Chain of Cytochrome P450 2D6 (Homo sapiens) (P10635 whole entry, looked up): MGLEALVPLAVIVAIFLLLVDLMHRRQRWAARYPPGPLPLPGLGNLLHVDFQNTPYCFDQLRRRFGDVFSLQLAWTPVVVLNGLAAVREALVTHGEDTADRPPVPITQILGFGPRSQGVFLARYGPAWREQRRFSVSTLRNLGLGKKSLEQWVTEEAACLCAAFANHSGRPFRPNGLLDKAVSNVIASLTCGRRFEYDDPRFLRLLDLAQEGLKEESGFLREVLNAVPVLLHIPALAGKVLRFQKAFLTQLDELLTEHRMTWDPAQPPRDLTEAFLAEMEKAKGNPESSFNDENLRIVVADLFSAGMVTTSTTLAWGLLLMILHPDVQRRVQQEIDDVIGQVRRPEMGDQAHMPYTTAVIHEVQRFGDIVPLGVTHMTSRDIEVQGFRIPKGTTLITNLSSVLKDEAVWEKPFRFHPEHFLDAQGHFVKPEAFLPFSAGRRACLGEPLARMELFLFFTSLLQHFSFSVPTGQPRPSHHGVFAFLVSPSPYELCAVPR

| Structure (SMILES) | AC50 | activity, negative = inhibition |
| --- | --- | --- |
| CN1CCCN([C@@H](c2ccccc2)c2ccc(Cl)cc2)CC1 | 0.251 µM (active) |  |
| N#Cc1c2c(c(-n3cnc4ccccc43)n3c1nc1ccccc13)CCC2 | inactive |  |
| O=C1c2ccccc2CC[C@H]1CNCCc1ccc(O)cc1 | 0.398 µM (active) |  |
| COc1ccc2c(C=Nc3c(C)n(C)n(-c4ccccc4)c3=O)c(O)n(Cc3ccco3)c(=O)c2c1 | inactive |  |
| Cc1cccc(C)c1NC(=O)N1CCC(N2CCCCC2)CC1 | inactive |  |
| COc1ccc(O[C@H]2C=C[C@@H](c3ccccc3)O[C@@H]2CO/N=C\[C@@H](C)[C@H](OCc2ccccc2)C(C)C)cc1 |  | 8.39% [at 11.4 µM] |
| O=C(O)C=Cc1ccc(Cn2ccnc2)cc1 | 0.0794 µM (active) |  |
| O=C1CC[C@H](N2C(=O)c3ccccc3C2=O)C(=O)N1 | inactive |  |
| c1ccc2c(c1)CCCc1cc(NCCN3CCOCC3)nnc1-2 |  | -20.8% [at 25.6 µM] |
| COCC(=O)N1CCC2(CC1)CN(Cc1ccc(C#N)cc1)C2 | inactive |  |
| N#Cc1cccc(-c2nc(Nc3ccncc3)c3ccccc3n2)c1 | inactive |  |
| N#Cc1cccc(-c2nccc(-n3ccnc3)n2)c1 | 12.6 µM (active) |  |
| O=c1ccc2cc(O)c(O)cc2o1 | inactive |  |
| N[C@@H]1CONC1=O | inactive |  |
| O=C(Nc1ccc(OC(=O)c2cccnc2)cc1)c1cccnc1 | inactive |  |
| Nc1nc(NCc2ccccc2)nc(Nc2cccc(F)c2)c1[N+](=O)[O-] | inactive |  |
| Cc1ccc(NC2=NC(c3ccccc3)n3c(nc(C)cc3=O)N2)c(C)c1 (stereo unspecified) | inactive |  |
| Cc1cc(N)ccc1NC(=O)c1ccccc1 | inactive |  |
| CC[C@]1(O)C[C@@H]2CN(CCc3c([nH]c4ccccc34)[C@](C(=O)OC)(c3cc4c(cc3OC)N(C=O)[C@H]3[C@@](O)(C(=O)OC)[C@H](C(=O)OC)[C@@]5(CC)C=CCN6CC[C@]43[C@H]65)C2)C1 | inactive |  |
| Cc1ccc(Cl)c(Nc2ccccc2C(=O)O)c1Cl | inactive |  |
| CN(Cc1ccco1)c1ncncc1-c1ccccc1Cl | 12.6 µM (active) |  |
| CCCOc1ccc(C(=O)NNC(=S)NC(=O)CC)cc1 | inactive |  |

| Structure (SMILES) | AC50 | activity, negative = inhibition |
| --- | --- | --- |
| COCCNc1nc(-c2ccccc2Cl)nc2ccccc12 | inactive |  |
| O=c1cc(O)cc(/C=C\c2ccc(O)c(O)c2)o1 | inactive |  |
| Brc1ccc(-c2nnc(-c3cccc(Br)c3)o2)cc1 | inactive |  |
| CN(c1ccc(C(=O)NC2CC3CCC2C3)cc1)S(C)(=O)=O (stereo unspecified) | inactive |  |
| Cc1ccc(C(c2nnnn2C2CCCC2)N2CCN3CCCC3C2)cc1 (stereo unspecified) | 0.447 µM (active) |  |
| C[C@@](Cc1ccc(O)c(O)c1)(NN)C(=O)O | inactive |  |
| O=C1C2Sc3[nH]c(=O)sc3C(c3ccccc3)C2C(=O)N1c1ccccc1 (stereo unspecified) | inactive |  |
| O=C(NCc1ccc(Cl)cc1)c1ccc(Cl)cc1[N+](=O)[O-] | inactive |  |
| COc1ccccc1OCCn1cc(C(=O)c2ccco2)c2ccccc21 | inactive |  |
| C/C(CCN1CCc2nc(-c3ccccc3)c(-c3ccccc3)cc2C1)=N\O[C@@H](C)c1cn([C@H](CO)Cc2ccccc2)nn1 |  | -8.59% [at 11.4 µM] and -16.7% [at 11.4 µM] |
| COc1cc(/C=C/C(=O)O)cc(S(=O)(=O)NCCCO)c1OC | inactive |  |
| COC(=O)c1c(NC(=O)c2ccco2)sc2c1CCC2 | inactive |  |
| COc1ccc(NC(=O)CC2C(=O)N(c3cccc(OC)c3)C(=O)N2C2CCCCC2)cc1 (stereo unspecified) | inactive |  |
| CCCCNS(=O)(=O)c1ccc(OC)c(Cl)c1Cl | inactive |  |
| CC[C@H](CO)NCCN[C@@H](CC)CO |  | 2.22% [at 25.6 µM] |
| COC(=O)N1CCC[C@@]2(CCN(c3ccccn3)C2)C1 | 12.6 µM (active) |  |
| CN(C/C=C\c1ccccc1)Cc1cccc2ccccc12 | 0.251 µM (active) |  |
| CCOC(=O)C1=C(C)NC2=C(C(=O)C(C(=O)OCC)C(c3ccc(OC)cc3)C2)C1c1ccccn1 (stereo unspecified) | inactive |  |
| Cc1ccccc1C(=O)NC(=S)NCC(=O)c1ccccc1 | inactive |  |
| CCCS(=O)(=O)N1CCCC(C(=O)NCCCN2CCN(c3cccc(Cl)c3)CC2)C1 (stereo unspecified) | 5.62 µM (active) |  |
| O=C(CN1C(=O)c2cccc3cccc(c23)C1=O)N1CCCCCC1 | inactive |  |
| COc1cccc(Cn2c(=O)c(-c3cccs3)nc3cnc(N(C)C)nc32)c1 | inactive |  |

| Structure (SMILES) | AC50 | activity, negative = inhibition |
| --- | --- | --- |
| CC(C)NC(=O)c1ccccc1NC(=O)/C=C/c1ccc([N+](=O)[O-])cc1 | inactive |  |
| COc1ccc(C(=O)Nc2ccc(C(=O)OCC(=O)c3ccccc3)cc2)cc1 | inactive |  |
| O=C(c1ccccc1NS(=O)(=O)c1cccc([N+](=O)[O-])c1)N1CCOCC1 | inactive |  |
| COc1ccc(Cn2nnnc2C(c2ccccc2Cl)N2CCC(C(N)=O)CC2)cc1 (stereo unspecified) | inactive |  |
| COc1cccc(-c2cc3nc(-c4ccccc4)cc(N4CCC5(CC4)OCCO5)n3n2)c1 | inactive |  |
| C=CCc1cc(C=O)cc(OC)c1OCc1ccc(Cl)cc1 | inactive |  |
| CN(C)[C@@H]1C(=O)C(C(N)=O)=C(O)[C@]2(O)C(=O)C3=C(O)c4c(O)ccc(Cl)c4[C@H](O)[C@H]3C[C@@H]12 | inactive |  |
| Nc1ccccc1C#Cc1ccccc1 | inactive |  |
| N[C@@H](Cc1[nH]nc2ccccc12)C(=O)O |  | 3.39% [at 11.4 µM] |
| O=C(O)c1cc2ccccc2c(Cc2cc3ccccc3c(C(=O)O)c2O)c1O (tested in a mixture with another compound) |  | -5.53% [at 25.6 µM] |
| O=C(O)/C=C\c1c2ccc(=O)c(O)c-2oc2c(O)c(O)ccc12 |  | -4.81% [at 11.4 µM] |
| O=C1CCC[C@@H](C(C(=O)OCc2ccccc2)C(=O)OCc2ccccc2)C1 |  | -12.9% [at 11.4 µM] |
| O=C(Nc1cccc(-c2nc3ccccc3s2)c1)c1ccc2c(c1)OCO2 | 0.1 µM (active) |  |
| COCCCNC(=O)c1c(N)n(/N=C/c2ccccn2)c2nc3ccccc3nc12 | inactive |  |
| O=c1c2ccccc2nnn1CSc1nnc(COc2ccc(Cl)cc2)n1Cc1ccco1 | inactive |  |
| Cc1ccc(-n2c(SCc3ccc([N+](=O)[O-])cc3)nc3ccccc3c2=O)cc1 | inactive |  |
| COc1ccc(OCCNS(=O)(=O)c2ccc3oc4ccccc4c3c2)cc1 | inactive |  |
| Cc1ccc(C(=O)Cn2nnc3c(sc4nc5c(c(-c6ccccc6)c43)CCC5)c2=O)cc1 | inactive |  |
| Nc1ccccc1S[C@@H](C[N+](=O)[O-])c1ccc2c(c1)OCO2 | 3.98 µM (active) |  |
| Cc1ccc(S(=O)(=O)N[C@H](CO)C(=O)O)cc1 |  | 1.97% [at 11.4 µM] |
| CCCN1C(=O)C2(/C(=C(\O)c3ccc4c(c3)OCCO4)C(=O)C(=O)N2CCCOC)c2ccccc21 (stereo unspecified) | inactive |  |
| Cc1onc(-c2ccccc2Cl)c1C(=O)NCC(=O)O | inactive |  |
